# Assay outcomes deposited in PubChem BioAssay by National Center for Advancing Translational Sciences (NCATS).
# TRHR PAM – TRH receptor (human) allosteric enhancement. P34981. TRHR cells, fluo-8 calcium fluorescence, EC20 TRH enhancement. enhancement, % at 2 µM. 0.66% of 360,000 active. AID 493056; in the data active = enhancement above about 30%; note: 0% is about no effect
# Target sequence (P34981 whole entry, looked up): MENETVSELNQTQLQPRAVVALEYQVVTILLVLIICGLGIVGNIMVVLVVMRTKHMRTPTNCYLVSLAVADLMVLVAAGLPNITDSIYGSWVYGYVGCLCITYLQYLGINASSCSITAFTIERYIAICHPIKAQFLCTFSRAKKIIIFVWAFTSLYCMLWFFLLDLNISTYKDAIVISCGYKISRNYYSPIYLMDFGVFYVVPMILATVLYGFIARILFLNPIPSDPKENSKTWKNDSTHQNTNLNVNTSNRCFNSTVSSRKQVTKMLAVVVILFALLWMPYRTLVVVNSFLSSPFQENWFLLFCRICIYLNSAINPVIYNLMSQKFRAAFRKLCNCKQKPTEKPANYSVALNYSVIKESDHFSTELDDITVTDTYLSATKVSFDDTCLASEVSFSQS
#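 Enhancer read-out: after compound pinning and an initial kinetic agonist-mode read, an EC20 of TRH (10 nM final) was injected and fluo-8 calcium signal (Ex 480/Em 530) followed at 1 s/cycle for 100 cycles in TRHR-expressing cells.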
# LDHA block – LDHA (human) enzyme inhibition | activity change, % (values are at about 110 or 230 µM) | 0.15% of 480,000 active | purified LDHA, NADH/diaphorase-resazurin fluorescence; hits give low values | AID 1347041; in the data active = activity change below about -30%;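 note: plate controls were DMSO wells for no effect and wells without enzyme for full effect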
#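 LDH5 2 nM; NADH 0.06 mM, pyruvate 0.2 mM; 200 mM Tris pH 7.4, EDTA, Tween-20; 5 min RT. Detection: diaphorase 0.133 mg/mL + resazurin 37 µM, fluorescence ex540/em590 at 0 and 20 min; normalized to enzyme-free and DMSO wells.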
# D1 PAM – potentiators of human D1 dopamine receptor; P21728; HEK293 TREx D1 cells, calcium flux, dopamine EC20 potentiation; potentiation, % at 10 µM; 0.036% of 360,000 active; in the data active = potentiation above about 30%; note: 0% is about no effect
# D1 antagonist – human D1 dopamine receptor antagonism. P21728. HEK293 TREx D1 cells, calcium flux, dopamine EC80; hits give low values. activity change, negative = inhibition, % at 10 µM. 3.2% of 360,000 active; in the data active = activity change below about -30%; note: % is set by controls: 0 for no effect and ±100 for the full control effect
#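 Kinetic fluorescence of a calcium dye serves as the read-out. D1-expressing Hek293 Trex cells, induced overnight at 30 C, are exposed to compound for 180 s before an EC80 dopamine addition, then read 180 s further.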
# D1 agonist – human D1 receptor agonism; activation, % at 2 µM; HEK293 T-REx D1 cells, calcium flux, agonist mode; 1% of 360,000 active; note: 0% is about no effect
#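 Agonism was scored from calcium flux recorded over 180 s (1 read/s) after pintool compound addition, following a 10-cycle baseline. Cells were inducible force-coupled HEK293 TREx D1, plated overnight at 30 C and loaded with no-wash calcium dye.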
# TRHR agonist – agonists of human TRH receptor; activation, % at 2 µM; 0.18% of 360,000 active; TRHR cells, calcium flux fluo-8, FDSS agonist mode; AID 493084; note: 0% is about no effect
#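 Fluo-8-loaded TRHR cells; 10 s baseline, compound added, kinetic Ca2+ fluorescence read 1/s, agonist mode.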
# * = called active by the depositor; nt = no result given. Most compounds without a hit are left out; they make up all but 3.6% or so of the library. Cut-off read from the data, not from the text of the source, unless noted: active = activation above about 30%; inactive = the rest.
SMILES,TRHR PAM,LDHA block,D1 PAM,D1 antagonist,D1 agonist,TRHR agonist
COC(=O)CCNC(=O)/C=C/c1cccc(C)c1,nt,-0.2,nt,nt,nt,nt
COc1ccccc1N1CCN(C(c2cccs2)c2nnnn2C2CCCC2)CC1 (stereo not drawn),-4.4,0.2,-5.4,-34.6*,1.0,-1.1
CCOC(=O)c1c(C)[nH]c(C(=O)N(C)Cc2cccc(OC)c2OC)c1C,4.4,-7.7,-7.5,2.0,37.8*,-0.9
Cc1ccc2onc(CC(=O)Nc3ccc(C(C)C)cc3)c2c1,-6.1,-0.6,-4.0,-74.3*,-0.2,-0.2
Cc1ccc2c(c1)Sc1ccccc1CC2=O,-5.7,-1.7,-3.1,-47.5*,-0.3,-2.0
CCOc1cc(/C=C/C(=O)c2cccc(Cl)c2)cc(Cl)c1O,nt,-10.8,nt,nt,nt,nt
Cc1cccc(NC(=O)CC2SC(=NC3CCCCC3)NC2=O)c1 (stereo not drawn),3.3,-2.5,-1.1,-33.0*,1.6,0.1
N#Cc1ccccc1OCC(=O)NC(=O)NC1CCCC1,nt,3.0,nt,nt,nt,nt
Cc1nc2ncnn2c(N2CCN(C(=O)c3cccc(F)c3)CC2)c1Cc1ccccc1,-7.8,0.0,-4.5,-91.1*,2.1,-1.3
COc1cc2ccccc2cc1C(=O)Nc1ccc(N2CCN(C)CC2)cc1,2.4,0.0,-8.4,-61.2*,8.7,0.8
COc1ccc(CN(C(=O)Cc2c[nH]c3ccccc23)C(C(=O)NC2CCCCC2)c2ccc(C)o2)cc1 (stereo not drawn),-2.0,0.0,-2.8,-17.8,2.7,-0.4
COc1cc(/C=C2\SC(=S)N(NC(=O)c3ccncc3)C2=O)ccc1O,-1.9,0.7,-4.7,27.5,21.6,13.1
CC1=NN(c2ccccc2)C(c2ccco2)C1 (stereo not drawn),nt,-2.5,nt,nt,nt,nt
O=C(Cn1ccc2cc(S(=O)(=O)N3CCCCCC3)ccc21)NCCc1ccccc1Cl,1.5,-6.5,6.5,-3.5,1.5,0.6
Nc1nonc1-c1nc2ccccc2n1CC(=O)Nc1ccccc1C(=O)O,11.3,-6.1,1.0,8.0,0.3,0.9
Cc1cccc(/C=C(/C(=O)N2CCCCC2)c2cccs2)c1,nt,-1.0,nt,nt,nt,nt
COc1ccc(C[C@H]2CN3C(=NC[C@@H]3C(C)C)N2C[C@H](C)NC(=O)c2ccc(C)c(Br)c2)cc1,-4.7,-2.2,-0.8,17.2,-1.5,-0.5
COc1cccc(N2CCc3c(C)nc4ccc(Cl)cc4c32)c1,7.5,-4.5,-11.1,2.7,-0.2,-0.7
O=[N+]([O-])c1ccc(Oc2ccc(S(=O)(=O)N3CCOCC3)cc2)cc1,6.5,-11.9,nt,-41.6*,17.1,-0.7
NC(=O)C1CN(C(=O)c2nn(Cc3ccccc3)c(=O)c3ccccc23)c2ccccc2O1 (stereo not drawn),36.8*,-2.3,4.8,25.8,5.1,-0.2
CC(=O)NN1C(=O)c2ccccc2NC12CCCCC2,nt,2.6,nt,nt,nt,nt
O=S(=O)(Nc1ccc(N2CCOCC2)nn1)c1ccccc1,13.4,-5.6,-1.6,-47.1*,1.9,0.0
N/C(=N\OC(=O)Oc1ccccc1)c1ccc(Br)cc1,8.2,-2.1,-0.1,17.3,0.5,0.2
O=C(CCCOC(=O)c1c(F)cccc1Cl)c1ccc(Br)cc1,nt,10.3,nt,nt,nt,nt
O=S(=O)(c1cc(F)ccc1F)N1CCN(c2ccccn2)CC1,5.7,-1.6,-0.2,-51.9*,0.1,-0.2
SMILES,TRHR PAM,LDHA block,D1 PAM,D1 antagonist,D1 agonist,TRHR agonist
COc1ccccc1CN1C[C@@H]2C[C@@H](c3[nH]c4c(C)cccc4c3C)N3CCC[C@@]23C1=O,-4.0,1.9,32.0*,69.8,43.7*,0.3
O=C(CSc1nnnn1-c1ccccc1)N1CCN(CC(=O)N2CCCC2)CC1,nt,-1.5,nt,nt,nt,nt
Cc1nn(-c2ccc(N3CCOCC3)nn2)c(C)c1CCC(=O)NCc1cccs1,nt,1.7,nt,nt,nt,nt
O=C(NC1CCCCC1)c1ccccc1NC(=O)C1CCN(S(=O)(=O)Cc2ccccc2)CC1,nt,8.3,nt,nt,nt,nt
COc1cc(OC)cc(C(=O)NC(C(=O)Nc2ccc3c(c2)OCO3)C(C)C)c1 (stereo not drawn),-0.3,-3.0,nt,-9.1,2.6,0.9
CNC(=O)c1ccc(C(=O)O)cn1,nt,8.4,nt,nt,nt,nt
CCc1cc2c(NCC3CCCO3)ncnc2s1 (stereo not drawn),-2.9,3.3,-5.7,-2.8,4.8,-0.1
CC1(C)C(c2ccc(Cl)cc2)=[N+]([O-])C2(CCCC/C2=N\O)N1O (stereo not drawn),4.6,-1.9,-7.1,-87.2*,2.8,-0.4
COc1cc(NC(C)=O)c2ncccc2c1NC(C)=O,-1.6,3.3,0.6,-36.4*,5.8,0.7
c1ccc(-n2c(Sc3cnccn3)nnc2-c2cccs2)cc1,31.2*,-5.5,-2.9,11.0,2.1,-1.3
O=C(CC1C(=O)NCCN1CCCc1ccccc1)NCCc1ccccc1F (stereo not drawn),-6.2,-0.9,2.1,-28.9,34.1*,-0.8
Cc1ccccc1Nc1nc(N)c(C(=O)c2ccccc2Cl)s1,3.8,-4.8,-3.0,-48.2*,95.5*,-0.3
COC(=O)CNC(=O)C1CCN(c2nc(C)cc(C)n2)CC1,-4.6,-4.0,-1.5,5.2,7.0,0.3
CCc1ccccc1NS(=O)(=O)c1ccc2[nH]cc(C(=O)N(CC(C)C)CC(C)C)c(=O)c2c1,6.1,3.5,-0.3,-53.9*,0.5,0.4
CC1(c2ccccc2)COC(c2coc3ccccc3c2=O)OC1 (stereo not drawn),nt,8.6,nt,nt,nt,nt
CC(C)C(C(=O)Nc1ccncc1)c1ccc(Cl)cc1 (stereo not drawn),-3.5,-2.5,0.2,-7.1,50.8*,7.7
Cc1ccc(C(C)n2cc(C(=O)NCc3ccccn3)nn2)cc1 (stereo not drawn),0.2,-7.1,-6.5,14.7,32.5*,3.5
CCC(C)NCCOCCOc1ccc(Cl)c2ccccc12 (stereo not drawn),-1.1,-15.9,-0.3,-45.2*,57.5*,4.9
CNS(=O)(=O)c1ccc(NC(=O)Nc2cccc(F)c2)cc1,-3.9,-2.8,-10.7,-49.5*,4.2,1.4
CCOC(=O)Cc1nnc(NC(=O)CSc2ccc(Cl)cc2)s1,-2.8,3.3,-2.0,-31.5*,9.7,0.8
Cc1ccc(NS(=O)(=O)c2ccc(C(=O)NCC(c3ccco3)N3CCCCC3)cc2)cc1 (stereo not drawn),7.4,-0.8,-2.9,-1.1,38.6*,4.0
O=Cc1cccn1-c1cccc(F)c1,nt,3.9,nt,nt,nt,nt
CC(NC(=O)c1ccc(F)cc1)C(c1cccs1)N1CCN(C)CC1 (stereo not drawn),10.1,-4.2,-0.8,1.7,1.4,0.2
COc1ccc(Nc2nc(N)c(C(=O)c3cc(C)c(C)cc3C)s2)cc1,nt,2.9,nt,nt,nt,nt
Cc1ccc(NC(=O)COc2ccccc2CNC(C)(C)CC(C)(C)C)cc1,6.3,2.1,-4.5,-6.1,61.8*,2.0
Cc1ccc(Nc2nc(N)c(C(=O)c3ccccc3Cl)s2)c(C)c1,nt,2.2,nt,nt,nt,nt
CC(c1ccc(F)cc1)n1cc(C(=O)NCc2ccccn2)nn1 (stereo not drawn),-0.4,1.9,-4.2,14.0,22.5,-1.0
